Rows were chosen to be rich in hits. Some 5.2% of all compounds tested hit in one or more screens of this group.
rTrxR1 inhibitor: inhibitors of rat thioredoxin reductase 1. 390,000 tested, 1% active. recombinant rTrxR1, NADPH fluorescence consumption, selenite substrate. O89049. Potency, µM (titrated, usually from 114 µM), usual class: inhibitors; further: nearly all actives have a fitted effect of over 65% in size
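Rat TrxR1 (90 nM in the dispensed reagent) was pre-reduced with 400 uM NADPH for 5 min at room temperature, then incubated with compound for 15 min. After 400 uM selenite was added, NADPH fluorescence (Ex 340/Em 450 nm) was followed for 8 min.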
mIDH1 inhibitor: human IDH1 R132H inhibition. O75874. IDH1-R132H enzyme, NADPH consumption, diaphorase/resazurin fluorescence. Potency, µM (highest dose often 76.6 µM), most hits filed as inhibitors. 390,000 tested, 0.093% active. AID 602179; further: nearly all actives have a fitted effect of over 65% in size
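IDH1-R132H (0.5 ug/mL) preincubated 30 min with compound, then NADPH (0.016 mM) and alpha-KG (2 mM) added; 80 min at RT, pH 7.5. Remaining NADPH coupled via diaphorase/resazurin to fluorescence (540/590 nm); concentration-response curves normalized to no-enzyme control.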
Sfp inh: Sfp phosphopantetheinyl transferase inhibition. Biochemical Sfp PPTase activity, qHTS. 310,000 tested, 3.5% active. Q9F4F7. Potency, µM, hits mostly inhibitors;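 further: the enzyme is Sfp with the accession as filed and its product quenches rhodamine fluorescence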
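Buffer: 50 mM Hepes-Na pH 7.6, 10 mM MgCl2, 0.01% Nonidet P-40, 0.01% BSA. Enzyme 15 nM, pre-exposed to compound 15 min; substrates then added and fluorescence change tracked over 30 min.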
PLK1 PBD inh: PLK1 (human) polo-box domain binding inhibition; Plk1 PBD binding of FITC phosphopeptide, fluorescence polarization; Potency, µM, usual class: inhibitors; 360,000 tested, 2.8% active; further: series mostly up to about 57 µM; nearly all actives have a fitted effect of over 65% in size
VDR inhibitor: vitamin D3 receptor (human) inhibition | P11473 | VDR-SRC2-3 peptide fluorescence polarization, 2 h | Potency, µM, usual class: inhibitors | 400,000 tested, 0.93% active | AID 504847
Target sequence (P11473 whole entry, looked up): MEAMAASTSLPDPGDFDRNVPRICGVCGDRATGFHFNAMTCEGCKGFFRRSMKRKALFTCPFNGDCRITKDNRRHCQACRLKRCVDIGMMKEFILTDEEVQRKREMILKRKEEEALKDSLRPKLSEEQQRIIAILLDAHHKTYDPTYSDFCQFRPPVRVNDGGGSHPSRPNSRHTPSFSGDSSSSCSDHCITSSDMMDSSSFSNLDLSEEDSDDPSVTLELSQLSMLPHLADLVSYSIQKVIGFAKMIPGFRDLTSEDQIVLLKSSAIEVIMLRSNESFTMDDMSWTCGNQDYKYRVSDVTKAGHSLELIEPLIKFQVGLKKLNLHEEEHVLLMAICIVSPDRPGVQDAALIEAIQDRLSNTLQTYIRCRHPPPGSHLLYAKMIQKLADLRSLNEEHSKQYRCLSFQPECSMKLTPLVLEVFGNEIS
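Inhibition of the VDR/SRC2-3 peptide interaction is quantified by fluorescence polarization. Compounds (23 nl, pintool) incubate with the reagents for 2 hours at ambient room temperature.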
TrxR1 substrate: is turned over as a substrate by rat TrxR1; purified TrxR1 substrate turnover, NADPH consumption readout; Potency, µM (series often up to 114 µM); 390,000 tested, 0.01% active; AID 588456; further: nearly all actives have a fitted effect of over 50% in size
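Rat TrxR1, dispensed at 90 nM, was prereduced with 400 uM NADPH (final) for 5 min at ~22 deg C, then incubated with compound 15 min before 400 uM selenite. A first-read NADPH fluorescence drop versus no-compound background flagged substrates.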
A number is an active result; - = inactive; ? = inconclusive; . = not tested or not shown; ! = a repeat was not active; [ ] = remark or other dose. The call rests on the fitted dose curve; in most records, active means well fitted curve in the direction sought with a large enough effect; inconclusive means small, poorly fitted or top-dose-only effect, or another doubt; inactive means no such curve, though single readings can be large; an effect the other way counts as inactive or inconclusive.

SMILES | rTrxR1 inhibitor | mIDH1 inhibitor | Sfp inh | PLK1 PBD inh | VDR inhibitor | TrxR1 substrate
C=CCn1c(C)cc(C2=NNC(=NC(C)(C)C)SC2)c1C | ? | - | 56µM | - | - | -
O=C(CSc1nnc2scc(-c3ccccc3)n12)Nc1nsc(-c2ccccc2)n1 | - | - | 32µM | - | - | -
c1ccc2[nH]c3cc4ncnc4cc3nc2c1 | - | - | - | 24µM | - | -
CCNC(=S)Nc1cc(OCC)c(NC(=O)c2ccco2)cc1OCC | - | - | - | - | - | -
Cc1nc(-c2cccnc2)sc1CCNS(=O)(=O)c1ccc(F)cc1 | - | - | . | . | - | -
Cc1ccc(S(=O)(=O)Nc2nc(C)c(C(=O)Nc3ccccc3)s2)cc1 | - | - | - | - | - | -
COc1ccc(NC(=O)Nc2sc(NS(=O)(=O)c3ccccc3)nc2C)cc1 | ? | - | 45µM | ? | - | -
COc1ccc(CN(C)C2CCCCC2)cc1 | - | - | - | 23.8µM | ? | -
CC(=O)N1CC=C2C(C#N)=C(N)C(C#N)(C#N)C(CCc3ccccc3)C2C1 (configuration not stated) | ? | - | - | 27µM | ? | -
CC(=O)Nc1ccc(C(=O)CCl)cc1 | ? | - | . | 5.32µM | - | -
CC12CCC(=O)N1C(C(=O)NCc1ccccc1F)CS2 (configuration not stated) | - | - | . | - | - | -
CCSc1nnc(NC(=O)C2Cc3ccccc3CN2C(=O)c2ccco2)s1 (configuration not stated) | 32µM | - | 40µM | ? | - | -
CCC(C)C(NC(=O)OC(C)(C)C)C(=O)NC1COC2CC(n3ccc(NC(C)=O)nc3=O)OC12 (configuration not stated) | - | . | - | . | - | -
S=c1[nH]nc(-c2cc(-c3ccccn3)nc3ccccc23)o1 | 56.2µM | - | - | ? | - | -
COc1ccc(N2CC(C(=O)N/N=C/c3cccs3)CC2=O)cc1 (configuration not stated) | - | - | ? | 24µM | - | -
Cc1ccc(/C=C/C(=O)CCC(=O)O)cc1 | - | - | - | - | - | -
Cc1cc(C=Nc2ccc(/C=C/c3ccnc4ccccc34)cc2)ccc1N(C)C | - | . | . | . | . | -
O=C(CC(c1cccs1)N1Cc2ccccc2C1=O)Nc1cccc(F)c1 (configuration not stated) | - | - | . | . | - | -
NS(=O)(=O)c1ccc(CCNC(=O)c2ccc[nH]c2=S)cc1 | - | - | 56µM | - | - | -
Cc1c(CCO)sc[n+]1CCc1ccccc1 | - | . | . | . | . | -
CC(=O)c1c(N2CCN(c3ccccc3)CC2)nc(=S)n(-c2ccccc2)c1C | - | - | 79.4µM | - | - | -
C1=Cc2ccccc2/C1=C\c1cccc(/C=C2\C=Cc3ccccc32)c1 | 20µM | . | . | . | . | -
O=C(CCCCCN1C(=O)C2C3C=CC(C3)C2C1=O)Nc1nccs1 (configuration not stated) | - | - | - | - | - | -
Cc1ccc(-c2nc(N3CCOCC3)sc2C(=O)N2CCOCC2)cc1 | - | - | - | - | - | -
Cc1[nH]c(-c2ccccn2)nc(=S)c1Cl | - | - | 40µM | 30µM | - | -
SMILES | rTrxR1 inhibitor | mIDH1 inhibitor | Sfp inh | PLK1 PBD inh | VDR inhibitor | TrxR1 substrate
COC(=O)Cn1ccc2cc(S(=O)(=O)N3CCCCC3)ccc21 | - | - | - | - | - | -
CCN(CC)c1ccc2nc3c4ccccc4c(=O)cc-3oc2c1 | - | - | - | - | ? | -
CCc1ccc2nc(SCC(=O)N3CC(=O)Nc4ccccc43)c(C#N)cc2c1 | - | - | - | 21µM | ? | -
Cc1ccc(-c2csc(N3CCN(c4cc5c(cc4Cl)nc(C)n5CCN4CCCCC4)CC3)n2)cc1 | - | - | 50µM | ? | - | -
COc1ccc(NS(=O)(=O)c2ccc(Oc3ncccn3)cc2)cc1 | - | - | - | - | - | -
CC(=O)Nc1ccc2nc(CN3CCN(Cc4ccc(F)cc4)C(CCO)C3)ccc2c1 (configuration not stated) | - | - | 79µM | - | - | -
CCCCc1cc(=O)oc2cc(C)cc(OCC(=O)N3CCC(C(=O)O)(c4ccccc4)CC3)c12 | - | - | - | - | - | -
O=C(NCCc1ccccc1)C(c1cccs1)N(C(=O)CCl)c1ccc(Cl)cc1 (configuration not stated) | 3.16µM | - | - | - | ? | -
CCOC(=O)/C(C#N)=C/c1c(Oc2cccc(C)c2)nc2c(C)cccn2c1=O | - | - | 89µM | - | - | -
COc1ccc(-n2cc(-c3ccc(Br)cc3)[nH]c2=S)cc1 | - | - | - | - | - | -
O=C(CN1CCN(C/C=C/c2ccccc2)CC1)Nc1cc([N+](=O)[O-])ccc1Cl | - | - | 45µM | - | - | -
Cc1ccc(Cn2c(=N)n(CC(=O)c3ccc([N+](=O)[O-])cc3)c3ccccc32)cc1 | - | - | 35µM | - | - | -
CC(C)N1CCC(NC(=O)Nc2ccc3c(c2)OCO3)CC1 | - | - | - | - | - | -
O=C(O)CCN1C(=O)/C(=C\c2cccc(OCc3ccccc3)c2)SC1=S | - | - | - | 19µM | ? | -
Cc1cc(NC(=O)CCC(=O)N(Cc2ccccc2)C(C(=O)NC2CCCC2)c2ccco2)no1 (configuration not stated) | - | - | - | - | - | -[0.0914 µM]
CO[C@H]1/C=C/O[C@@]2(C)Oc3c(C)c(O)c4c(O)c(c(/C=N\N5CCN(C6CCCC6)CC5)c(O)c4c3C2=O)NC(=O)/C(C)=C\C=C\[C@H](C)[C@H](O)[C@@H](C)[C@@H](O)[C@@H](C)[C@H](OC(C)=O)[C@@H]1C | . | . | - | . | 11.2µM | .
COc1ccc(N2CCN(CC(=O)NCc3ccccc3)CC2)cc1 | - | - | - | - | - | -
COc1ccc(N2C(=O)CC(Sc3nc4ccccc4s3)C2=O)cc1 (configuration not stated) | - | - | - | - | - | -
Cc1ccc(N2C(=O)C3C4C=CC(CNC(=S)N5CCN(c6ccccn6)CC5)(O4)C3C2=O)cc1 (configuration not stated) | 11.2µM | - | 28.2µM | - | 79.4µM | -
